In the library only some 17% were active in any assay of this set; here they are far more common.
TDP1 cell CPT – qHTS for Inhibitors of human tyrosyl-DNA phosphodiesterase 1 (TDP1): qHTS in cells in presence of CPT; Potency, µM (top dose mostly 46.2 µM), most hits filed as inhibitors; chicken DT40 Tdp1-/-;hTDP1 cells + 20 nM CPT, ATP luminescence, 48 h; 12% of 420,000 active; also: nearly all actives have a fitted effect of over 55% in size
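Chicken DT40 Tdp1-/- cells complemented with human TDP1, 400 cells/well, exposed to compounds plus 20 nM camptothecin for at least 48 h at 37 C; viability read as ATP content by CellTiter-Glo luminescence.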
TDP1 inh – qHTS Assay for Inhibitors of Tyrosyl-DNA Phosphodiesterase (TDP1) | AID 485290, 2010 | recombinant TDP1, AlphaScreen DNA substrate cleavage | 0.28% of 350,000 active | Tyrosyl-DNA phosphodiesterase 1 (Homo sapiens), Q9NUW8 | Potency, µM (doses to about 130 µM), hits mostly inhibitors; also: nearly all actives have a fitted effect of over 40% in size
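AlphaScreen read-out: signal falls as enzyme removes the 3' tyrosine-FITC from a 5'-biotinylated DNA oligo (15 nM, 5 min, RT). Enzyme was E. coli-made recombinant Tdp1 at 1 nM, exposed to compound for 15 min beforehand; beads 10 ug/ml, 10 min.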
ClpP mod – qHTS Assay for Activators of ClpP. purified B. subtilis ClpP, FRET peptide cleavage, 20 min. Potency, µM (highest dose often 57.5 µM). 1.9% of 340,000 active. AID 651965, 2013; active = well fitted falling curve with a large enough effect; inconclusive = small, poorly fitted or top-dose-only effect; inactive = no such curve, though single readings can be large or run the other way; also: the source files actives as falling curves though it sought activators and does not explain the sign; nearly all actives have a fitted effect of over 65% in size
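ClpP 10 microg/mL final, pH 8 Tris/KCl buffer with BSA, glycerol, Tween-20; compound pinned in; FRET-FV substrate; RT 20 min; Ex320/Em430; ΔFRET vs ADEP 5.8 microM, DMSO, no enzyme.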
DT40 TDP1 no CPT – qHTS for Inhibitors of human tyrosyl-DNA phosphodiesterase 1 (TDP1): qHTS in cells in absence of CPT; Potency, µM (titrated, usually from 46.2 µM), most hits filed as inhibitors; 15% of 420,000 active; DT40 Tdp1-/- hTDP1 cells, no CPT, ATP luminescence, 48 h; also: nearly all actives have a fitted effect of over 55% in size
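No-CPT arm: Tdp1-/-;hTDP1 DT40 cells (400/well) plus compounds, incubated ≥48 hr at 37 °C. Readout CellTiter-Glo luminescence.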
Each line names hits and unclear results; the compound was inactive in the other large screens. Unless noted, calls follow the shape of the dose curve; as a rule, active = well fitted curve in the direction sought with a large enough effect; inconclusive = small, poorly fitted or top-dose-only effect, or another doubt; inactive = no such curve, though single readings can be large; an effect the other way counts as inactive or inconclusive.

COc1cc(C(=O)Nc2ccc(C)cc2)c2ccccc2n1	TDP1 cell CPT 0.82µM, DT40 TDP1 no CPT 0.73µM (no result: TDP1 inh, ClpP mod)
CSCCOC(=O)C1=C(C)NC(=O)NC1c1ccc2c(c1)OCO2 (stereo not given)	none (no result: TDP1 inh)
COc1ccc(-c2[nH]c(-c3ccc(C(=O)O)cc3)nc2-c2ccccc2)cc1	none
O=C(NN1CCCCCC1)c1ccccc1F	none (no result: TDP1 inh, ClpP mod)
Cc1cc2cc(C)c3nnc(SCC(=O)N4CCN(C(=O)c5ccco5)CC4)n3c2cc1C	TDP1 cell CPT inconclusive, DT40 TDP1 no CPT 12µM (no result: TDP1 inh)
CCCCN(CC)C(=O)CSc1nc2n[nH]c(C)c2c(=N)n1-c1cccc(OC)c1	TDP1 cell CPT 23.1µM, DT40 TDP1 no CPT 9.2µM
Cc1ccc(NC(CNS(=O)(=O)c2ccc(Cl)cc2)c2ccccc2)cc1 (stereo not given)	TDP1 cell CPT 21µM, DT40 TDP1 no CPT 23µM
CC(C)Cc1ccc(C(=O)NCCOc2ccccc2)o1	none (no result: ClpP mod)
CCCCC(=O)N1C/C=C\C(c2ccc(OC)cc2)N(Cc2ccc(F)cc2)C(=O)C1C (stereo not given)	none (no result: TDP1 cell CPT, ClpP mod, DT40 TDP1 no CPT)
CC(C)CC(O)(c1ccccc1)C(CN1CCOCC1)c1ccccc1 (stereo not given)	TDP1 cell CPT inconclusive, DT40 TDP1 no CPT 21µM (no result: TDP1 inh, ClpP mod)
CS(=O)(=O)c1ccc2nc(NC(=O)c3ccco3)sc2c1	TDP1 cell CPT inconclusive, DT40 TDP1 no CPT inconclusive
CCc1cccc(NS(=O)(=O)c2ccc3c(c2)n(C)c(=O)n3C)c1	TDP1 cell CPT 10µM, DT40 TDP1 no CPT 9.2µM (no result: TDP1 inh)
N#CCc1c(C#N)c(N)nc(N2CCN(Cc3ccc4c(c3)OCO4)CC2)c1C#N	TDP1 cell CPT inconclusive, DT40 TDP1 no CPT 11.6µM
COc1ccc(CCNC(=O)COc2ccc(N(C)S(=O)(=O)c3ccc(C)cc3)cc2)cc1OC	TDP1 cell CPT inconclusive, DT40 TDP1 no CPT 16µM (no result: ClpP mod)
O=C1CCCN1CCCNS(=O)(=O)c1cccs1	none
CCN1CCN(C(=O)c2ccc3c(c2)N(Cc2ccccc2)C(=O)c2ccccc2S3(=O)=O)CC1	none
O=C(c1cc(-c2ccccc2)nc2ccccc12)N1CCN(c2ccccc2O)CC1	TDP1 cell CPT 16µM, DT40 TDP1 no CPT 18µM
Nc1nonc1-n1nnc(C(=O)N/N=C/c2ccc(O)cc2)c1COc1ccc(F)cc1	none (no result: TDP1 inh)
COc1ccc(C[C@@H]2C(=O)N[C@H](C)C(=O)N(C)[C@@H]3Cc4ccc(cc4)Oc4cc(ccc4O)C[C@H](C(=O)N[C@@H](C)C(=O)N[C@H](C)C(=O)N2C)N(C)C3=O)cc1	TDP1 cell CPT inconclusive, DT40 TDP1 no CPT inconclusive (no result: TDP1 inh)
CC(O)(c1ccc(F)c(F)c1)c1nc(-c2cccc(C#N)c2)cs1 (stereo not given)	TDP1 cell CPT inconclusive, DT40 TDP1 no CPT inconclusive (no result: TDP1 inh)
CSc1ccccc1NC(=O)CN(C)CC(=O)NCc1ccccc1	none
COCc1cc(=O)n2[nH]c(-c3ccccc3)cc2n1	ClpP mod 25µM
O=C(NN1C(=O)c2ccccc2NC1c1ccoc1)c1ccc([N+](=O)[O-])cc1 (stereo not given)	none
O=S(=O)(c1ccc(NC(=S)NCc2cccnc2)cc1)N1CCCCC1	TDP1 cell CPT 8.2µM, DT40 TDP1 no CPT 6.5µM
Cc1[nH]n(-c2ccc([N+](=O)[O-])cc2)c(=O)c1C=NCCN1CCN(C(=O)c2cccc(F)c2)CC1	TDP1 cell CPT 14.6µM, DT40 TDP1 no CPT 9.2µM
COc1ccc(-c2nc3ccccc3n3c(-c4cccc(C)c4)c4c(=O)n(C)c(=O)n(C)c4c23)cc1	TDP1 cell CPT 18.4µM
COc1ccc(C2=NN(C(=O)CN3CCCC3)C(c3ccc(OC)cc3)C2)cc1 (stereo not given)	none (no result: TDP1 inh, ClpP mod)
COCCn1c(SCC(=O)c2c(C)[nH]c3ccccc23)nc2cc(C(=O)NC(C)C)ccc2c1=O	TDP1 cell CPT 12µM, DT40 TDP1 no CPT 16µM
COc1ccccc1/C=C/C=N\N1CCN(Cc2ccccc2Cl)CC1	TDP1 cell CPT inconclusive, DT40 TDP1 no CPT 29.1µM
Cc1cc(C)nc(SCC(=O)Nc2ncc(Cc3cccc(Cl)c3)s2)n1	TDP1 cell CPT inconclusive, DT40 TDP1 no CPT 18µM
CC(=O)c1ccc(NC(=O)C(C)Sc2nnc(C3CC3)n2C2CC2)cc1 (stereo not given)	none
CCOC(=O)C1(C)NC(c2ccccc2F)C2C(=O)N(CC)C(=O)C21 (stereo not given)	ClpP mod 28µM
O=C(CSc1nc2ccccc2[nH]1)Nc1ccc2c(c1)OCCO2	TDP1 cell CPT inconclusive
O=C(O)CNc1ccc(S(=O)(=O)C(F)(F)F)cc1[N+](=O)[O-]	none (no result: ClpP mod)
COCCNC(=O)C1(C)CCCN(Cc2cn(C)c3ccccc23)C1 (stereo not given)	none (no result: TDP1 inh)
O=C(O)CCC(=O)N1CCN(S(=O)(=O)c2ccc3ccccc3c2)CC1	DT40 TDP1 no CPT inconclusive (no result: TDP1 inh, ClpP mod)
CCOc1ccc(S(=O)(=O)N(C)c2ccc(OCC(=O)Nc3nc4ccccc4s3)cc2)cc1	TDP1 cell CPT 12µM, DT40 TDP1 no CPT 9.2µM
O=C(CN1C(=O)COc2ccccc21)NCCCN1CCOCC1	none (no result: ClpP mod)
Cc1ccc2nc(CSc3nnc(NC(=O)CC(C)C)s3)cc(=O)n2c1	TDP1 cell CPT inconclusive, DT40 TDP1 no CPT inconclusive
COC(=O)c1ccc(N2CCOCC2)c(NC(=O)Nc2cccc(OC)c2)c1	none
CC(C)(C)OC(=O)NCc1ccc(NC(=O)c2nc[nH]c2C(=O)NCCN(CCNC(=O)c2[nH]cnc2C(=O)Nc2ccc(CNC(=O)OC(C)(C)C)cc2)CCNC(=O)c2[nH]cnc2C(=O)Nc2ccc(CNC(=O)OC(C)(C)C)cc2)cc1	TDP1 cell CPT inconclusive, ClpP mod inconclusive
Nc1nc2c(nnn2C2CC(O)C(CO)O2)c(=O)[nH]1 (stereo not given)	TDP1 cell CPT 29µM, DT40 TDP1 no CPT inconclusive (no result: TDP1 inh)
COc1ccc2[nH]c3c(c2c1)CCNC3(C)CCc1ccc(Cl)nc1 (stereo not given)	TDP1 cell CPT inconclusive (no result: TDP1 inh)
Cc1ccc(CNC(=O)c2oc3ccc(S(=O)(=O)N4CCC(C)CC4)cc3c2C)cc1	TDP1 cell CPT inconclusive, DT40 TDP1 no CPT 16µM
Cc1cscc1-c1nc(NCC2CC2)nc2ccsc12	TDP1 cell CPT inconclusive, DT40 TDP1 no CPT inconclusive (no result: TDP1 inh)
CCSc1ncc(/C=N/Nc2ccc(Cl)cc2)n1C	TDP1 cell CPT inconclusive, DT40 TDP1 no CPT inconclusive
COc1cccc(C(C(=O)NC2CCCC2)N(C(=O)c2ccco2)c2ccc(-n3cnnn3)c(C)c2)c1OC (stereo not given)	TDP1 cell CPT inconclusive, DT40 TDP1 no CPT 2.9µM (no result: ClpP mod)
O=C1C(Nc2cccc(O)c2)=C(N2CCCCC2)C(=O)c2ccccc21	TDP1 cell CPT 8.2µM, DT40 TDP1 no CPT 7.3µM
CCCc1cc(=O)oc2c(C)c3c(cc12)CN(CCc1ccc(Cl)cc1)CO3	TDP1 cell CPT 6.5µM, DT40 TDP1 no CPT 15µM
CCC1=C(OC(=O)N(CC)CC)N2C(=O)OC(=NCCOC)[C@]2(C)[C@H]2C1=CC[C@H]1C(=O)N(CC(=O)OC)C(=O)[C@H]12	none (no result: TDP1 cell CPT, ClpP mod, DT40 TDP1 no CPT)
